Our source for the outcome and AC50 values is PubChem BioAssay (EPA / NIEHS).

Calls of active or inactive are those of the source. The calls were made as follows: active = hit-call score of the fitted dose curve at least 0.9, where 1 is the maximum; inactive = score below 0.9.

Read-out in this assay: Vascular cell adhesion molecule 1 (VCAM1), VCAM1 (gene 7412)
As to the kind of experiment: BSK_4H_VCAM1: BioMAP Diversity Plus: 4H Assay for Vascular cell adhesion molecule 1 (VCAM1) Biomarker Activity (AID 2283033). As to conditions: primary human endothelial cells (HUVEC); actives raise or lower the signal. Here is the method: BSK_4H is a cell-based, multiplexed-readout assay that uses umbilical vein endothelium, a human vascular primary cell, with measurements taken at 24 hours after chemical dosing in a 96-well plate.BSK_4H_VCAM1 is an assay component measured in the BSK_4H assay. It measures VCAM-1 antibody related to regulation of gene expression using ELISA technology.Data from the assay component BSK_4H_VCAM1 was analyzed into 1 assay endpoint. This assay endpoint, BSK_4H_VCAM1, was analyzed with bidirectional fitting relative to DMSO as the negative control and baseline of activity. Using a type of binding reporter, gain or loss-of-signal activity can be used to understand changes in the signaling as they relate to the gene VCAM1. Furthermore, this assay endpoint can be referred to as a primary readout, because this assay has produced multiple assay endpoints where this one serves a signaling function. To generalize the intended target to other relatable targets, this assay endpoint is annotated to the cell adhesion molecules intended target family, where the subfamily is Immunoglobulin CAM.
The levels of cell surface (or secreted, indicated by the prefix "s") biomarker endpoints were measured by ELISA. Overt cytotoxicity to cells in confluent adherent cultures (all systems other than the BT system) was assessed by measuring total protein levels using sulforhodamine B (SRB) staining in parallel cultures at the time of biomarker measurements, indicated as SRB endpoints. For proliferation assays for adherent cell types, individual cell types are cultured at sub-confluence and relative cell numbers quantified by SRB staining at time points optimized for each system (48 h: 3C and CASM3C systems; 72 h: BT and HDF3CGF systems; 96 h: SAg system). SRB was performed by staining cells with 0.1% SRB after fixation with 10% TCA and reading wells at 560 nm.Viability and proliferation of PBMC (T cells) was quantified by Alamar Blue reduction for the SAg and BT systems. For PBMC viability (referred to as PBMC Cytotoxicity within the assay endpoint names), cells were plated (75,000/well in a 96-well plate) and then chemical samples added for 1 h before addition of activators, SEB and TSST-1 (20 ng/mL final concentration each). Cells were incubated for 90 h. Then, Alamar Blue (20 uL/well) (Invitrogen, Cat DAL1100) was added for 6 h, and the plates were read with a fluorescence microplate reader at 546/580 nm (excitation/emission). For PBMC proliferation, cells were plated and activated as above but incubated for only 16 h prior to addition of Alamar Blue. Plates were read after 6 h.
For `c1ccc2c(c1)oc1ccccc12`, the result was inactive.
For `CCCCCCCCn1sccc1=O`, the half-maximal activity concentration (AC50) is 9.24 µM (active).
Still for that read-out and setting: next, `[Cl-].[Cl-].[Hg+2]`: 29.7 µM (active).
With `O=Cc1ccco1`, the result was inactive.
On the same count and under the same terms, next, `CCCCOC(=O)c1ccccc1C(=O)OCc1ccccc1`: “inactive”; `CCCCCCCCCCCCCN1CC(C)OC(C)C1` (stereo not given): “inactive”.
Same read-out and setting: next, `Cc1ccc(N)cc1`: “inactive”; `C[C@]12C=CC3=C4CCC(=O)C=C4CC[C@H]3[C@@H]1CC[C@@H]2O`: “inactive”.
As to `Cc1cccc(N)c1N`, the AC50 is 13.6 µM (active).
With `OCCOCCO`, the outcome was inactive.
Regarding `CCOc1cccc(C2(N3CCN(c4ccccc4)CC3)CCC(C)CC2)c1` (stereo not given), the result was inactive.
On the same count and under the same terms, under `CN(C)c1ccccc1` stands “inactive”.
`Cc1ccc(N)c(N)c1`: the AC50 is 8.05 µM (active).
As to `O=C(N[C@H](c1ccccc1)[C@@H]1CN2CCC1CC2)c1c(Cl)ccc(C(F)(F)F)c1Cl`, the outcome was inactive.
The same measure, in the same setting: under `CCCCC(CC)COC(=O)c1ccc(C(=O)OCC(CC)CCCC)c(C(=O)OCC(CC)CCCC)c1` (stereo not given) stands “inactive”; under `Nc1ccc(Oc2ccc(N)cc2)cc1`, “inactive”; under `CCN(CC)N=O`, “inactive”.
Still for that read-out and setting: under `O=[N+]([O-])c1ccc(Oc2ccc(Cl)cc2Cl)cc1` stands “inactive”; under `Nc1ccc([N+](=O)[O-])cc1`, “inactive”.
In the case of `CS(=O)(=O)NC(=O)c1cc(Oc2ccc(C(F)(F)F)cc2Cl)ccc1[N+](=O)[O-]`, the outcome was inactive.
With `Cn1cc(-c2ccccc2)c(=O)c(-c2cccc(C(F)(F)F)c2)c1`, the outcome was inactive.
As to `CC(C)COC(=O)c1ccccc1C(=O)OCC(C)C`, the AC50 is 14.1 µM (active).
`c1ccc(NNc2ccccc2)cc1`: the outcome was inactive.
For `O=[N+]([O-])C(Br)(CO)CO`, the AC50 is 27.1 µM (active).
The same measure, in the same setting: next, `Clc1ccc(C(c2ccc(Cl)cc2)C(Cl)Cl)cc1`: 25 µM (active).
`CN(C)C(=O)Nc1ccc(Cl)cc1`: the outcome was inactive.
For `[As]#[In]`, the outcome was inactive.
On the same count and under the same terms, under `CCN(CC)CCO` stands “inactive”; under `Nc1ccc(Cc2ccc(N)cc2)cc1`, “inactive”; under `CC(C)(C)C(O)(CCc1ccc(Cl)cc1)Cn1cncn1` (stereo not given), “inactive”.
With `CCCCCCCCOC(=O)c1ccc(C(=O)OCCCCCCCC)c(C(=O)OCCCCCCCC)c1`, the result was inactive.
`CCC(C)c1ccc(O)cc1` (stereo not given): the result was inactive.
On the same count and under the same terms, next, `Nc1cc(Cl)cc(C(=O)O)c1Cl`: “inactive”.
The same measure, in the same setting: under `O=C1CCCO1` stands “inactive”.
Same read-out and setting: next, `CN(C)[C@@H]1C(=O)C(C(N)=O)=C(O)[C@@]2(O)C(=O)C3=C(O)c4c(O)cccc4[C@@](C)(O)[C@H]3C[C@@H]12`: “inactive”; `CC(C)(C)OOC(=O)c1ccccc1`: “inactive”; `ClCCOCCCl`: “inactive”.
For `O=C(O)C1C2CCC(O2)C1C(=O)O` (stereo not given), the AC50 was 12.1 µM (active).
With `Oc1ccc2ccc3cccc4ccc1c2c34`, the AC50 is 34 µM (active).
On the same count and under the same terms, under `ClC1=C(Cl)C2(Cl)C3C(Cl)C=CC3C1(Cl)C2(Cl)Cl` (stereo not given) stands 32.4 µM (active).

One may read the AC50 as the concentration giving half of the maximal activity seen.
